# Source: PubChem
# Rows were chosen to be rich in hits. Some 2.5% of all compounds tested hit in one or more screens of this group.
# D2 ag-1: activates the human D2 dopamine receptor. 360,000 tested, 0.084% active. activation, % (no concentration beside the values). P14416. DiscoveRx PathHunter D2 beta-arrestin, luminescence, 90 min; 100% = 57 uM dopamine signal; in the data active = activation above about 40%; inconclusive = between about 15% and that limit
# Target sequence (P14416 whole entry, looked up): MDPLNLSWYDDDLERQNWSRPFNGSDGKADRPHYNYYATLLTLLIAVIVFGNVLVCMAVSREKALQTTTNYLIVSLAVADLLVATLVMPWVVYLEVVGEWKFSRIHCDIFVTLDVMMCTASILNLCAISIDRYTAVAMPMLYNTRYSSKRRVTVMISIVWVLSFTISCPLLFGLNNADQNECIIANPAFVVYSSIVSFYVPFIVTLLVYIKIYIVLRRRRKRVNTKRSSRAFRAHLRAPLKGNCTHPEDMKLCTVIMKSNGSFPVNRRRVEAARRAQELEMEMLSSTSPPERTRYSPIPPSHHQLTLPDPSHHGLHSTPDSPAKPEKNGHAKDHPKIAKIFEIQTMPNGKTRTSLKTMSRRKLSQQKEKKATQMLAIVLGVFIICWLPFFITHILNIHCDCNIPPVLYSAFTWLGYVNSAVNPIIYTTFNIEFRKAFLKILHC
#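 Agonist mode: compounds alone added to overnight-plated D2 PathHunter cells for 90 min at 37 C, with 57 uM final dopamine (EC100) defining full response. Beta-arrestin recruitment detected by chemiluminescent reagent, read after 1 h at ambient temperature.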
# D2 PAM-1: D2 dopamine receptor (human) potentiation. P14416. HEK293 T-REx D2, calcium flux, EC20 dopamine potentiation. potentiation, % at 10 µM. 340,000 tested, 0.34% active. AID 485347;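 active = potentiation over 3 SD above the plate norm, cut at about 30% in these data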; also: 0% is about no effect
#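 Tetracycline-induced HEK293 T-REx cells force-coupled to calcium signalling expressed D2; compounds were pin-added after a 10 s baseline, read kinetically 180 s, then an EC20 dopamine challenge followed with a further 180 s calcium read.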
# D2 PAM-2: positive allosteric modulators of human D2 dopamine receptor; P14416; DiscoveRx D2 beta-arrestin cells, luminescence, 90 min; 100% = 57 uM dopamine signal; potentiation, % (concentration not given with the values); 360,000 tested, 0.23% active; AID 624464; in the data active = potentiation above about 50%; inconclusive = mostly about 30% to 49%
#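 PathHunter beta-arrestin assay in DiscoveRx D2 cells. Compounds were added with an EC20 of dopamine (50 nM final) for 90 min at 37 deg C. Luminescence was read 1 h after detection reagent, with 57 uM dopamine as the EC100 control.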
# D2 antagonist: D2 dopamine receptor (human) antagonism. P14416. HEK293 TREx D2 cells, calcium flux, dopamine EC80. inhibition, % at 10 µM. 340,000 tested, 2% active. AID 485344; in the data active = inhibition above about 30%; inactive = below that, where a call was filed; also: 0% is about no effect
#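 HEK293 T-REx D2 cells, tet-induced, calcium dye no-wash. Cpd pintool add, 180 s kinetic, then EC80 DA, 180 s kinetic. Ca flux read.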
# D2 ag-2: agonists of human D2 dopamine receptor; P14416; HEK293 T-REx D2 cells, calcium flux agonist mode; activation, % at 2 µM; 340,000 tested, 0.53% active; AID 485358;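 active = activation over 3 SD above normal in the single-dose calcium agonist read, cut at about 30% in these data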; also: 0% is about no effect
#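 Tetracycline-induced HEK293 T-REx cells with force-coupled D2 receptor, plated overnight at 30 C, loaded with no-wash calcium dye. After a 10 s baseline, compound was pin-added and calcium flux read kinetically for 180 s; calcium rises flagged agonists.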
# Anesthetic bind: candidate novel general anesthetic via apoferritin binding; apoferritin/1-aminoanthracene competitive binding, fluorescence; Potency, µM (doses to about 77.5 µM), for inactives: at the highest dose activity change, negative = displacement, usual class: inhibitors; P02791; 350,000 tested, 0.074% active; active = well fitted inhibition curve with a large enough effect; inconclusive = small, poorly fitted or top-dose-only effect; inactive = no such curve, though single readings can be large or run the other way; also: potency is read from the fitted curve at half-maximal effect; % is scaled to controls: 0 for no effect and ±100 for the full control effect; nearly all actives have a fitted effect of over 20% in size
# Target sequence (P02791 2-175 limits assumed): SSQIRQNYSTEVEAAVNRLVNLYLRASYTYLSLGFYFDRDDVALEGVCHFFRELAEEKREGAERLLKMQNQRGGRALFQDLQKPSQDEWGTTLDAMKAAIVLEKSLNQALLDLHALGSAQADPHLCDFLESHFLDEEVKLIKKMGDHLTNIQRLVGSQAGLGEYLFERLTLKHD
#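 Concentration-response curves derived by four-parameter Hill fitting of normalized fluorescence, where compounds displaced 1-AMA from 10 uM horse apoferritin following a brief 10 min room-temperature incubation; propofol titration acted as positive control.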
# Numbers without * were called inactive; u = inconclusive; x = no result shown; ! = a repeat was not active.
SMILES,D2 ag-1,D2 PAM-1,D2 PAM-2,D2 antagonist,D2 ag-2,Anesthetic bind
COc1ccc(CNc2oc(-c3ccc(COc4ccccc4C)o3)nc2C#N)cc1,x,-8,x,x,2,94%
O=C(O)CCCn1cc(NC(=O)COc2ccc([N+](=O)[O-])cc2)cn1,-1,31*,-1,-6,0,-1%
COc1ccc(NC(=O)N2CCCCCC2)c(OC)c1,-1,-2,-13,-7,0,-17%
CCn1cc(CN2CCC(C(=O)Nc3ccc(Oc4cccnc4)cc3)CC2)c(C)n1,-6,-9,-25,-6,0,-12%
CCOC(=O)c1nc(Nc2ccccc2CC)c2ccccc2n1,0,-7,1,33*,0,-10%
O=C(C1CCN(S(=O)(=O)c2ccccc2)CC1)N1CCc2ccccc21,-2,-12,-4,28,98*,316%
COc1ccc(-c2cc3c(=O)n(CC(=O)NCc4ccc(Cl)cc4)ncn3n2)cc1,-4,-1,-2,-18,0,-6%
CCOc1cc(C(=O)O/N=C(\N)c2ccccn2)cc(OCC)c1OCC,u,12,72*,1,1,u
Cc1ccc(C(=O)CCC(=O)NC2CCCC(C)C2C)cc1 (configuration not stated),-1,1,-1,1,-1,u
COc1ccc(-c2cc(C(F)(F)F)nc(-n3cncn3)n2)cc1,-1,-1,-1,3,0,32µM*
O=C(/C=C/c1cccc([N+](=O)[O-])c1)N1CC[C@@]2(O)CCCC[C@H]2C1,-5,-9,-10,x,1,-4%
COc1ccc(-n2c(SCC(=O)Nc3cc(C)on3)nc3c(c2=O)SCC3)cc1,-2,-7,-3,7,-1,10%
COc1ccc(S(=O)(=O)N2CCOC23CCN(C(=O)c2ccccc2Br)CC3)cc1,-3,71*,-4,26,0,-3%
COc1ccc(CCN(C)C(=O)C2CCN(Cc3ccc(C)cc3)CC2)cc1OC,1,-23,-21,47*,0,-3%
Cc1nc(Cl)sc1C(=O)Nc1ccc(Cl)cc1,-3,10,-1,40*,0,2%
Cc1cc(C)c(S(=O)(=O)N2CCN(C(=O)CC(C)n3nc(C)nc3C)CC2)c(C)c1 (configuration not stated),1,x,-2,x,x,x
COc1ccccc1NC(=O)CN1CCN(CC(=O)Nc2ccc(F)cc2)CC1,-3,-2,-5,4,0,2%
CCOc1ccccc1N1CCN(C(=O)C2c3ccccc3Oc3ccccc32)CC1,-4,-2,-15,-12,0,0%
Cc1noc(C)c1S(=O)(=O)NCCN1CCN(c2ccccc2)CC1,10,-17,-23,33*,31*,-6%
Cc1cccc(C)c1OCC(=O)N/N=C/c1cc2c(cc1[N+](=O)[O-])OCO2,0,-8,1,30*,-3,u
COC(=O)c1c(C)sc(-c2c(-c3cccc(Cl)c3)[nH]c3c2c(=O)[nH]c(=O)n3C)c1O,x,14,x,x,30,u
O=C(COc1ccc(C(=O)c2ccccc2)cc1)NCC(=O)Nc1ccccc1Br,-2,-5,-3,7,1,u
Cc1ccccc1C(=O)NC(=S)Nc1ccccc1C(F)(F)F,-2,7,0,50*,1,-20%
Cc1nc2ncnn2c(C)c1CCC(=O)N1CCN(c2cccc(Cl)c2)CC1,x,0,x,x,x,-7%
O=C(c1ccccc1F)N1CCN(Cc2ccccc2F)CC1,-7,4,-16,-8,0,-5%
SMILES,D2 ag-1,D2 PAM-1,D2 PAM-2,D2 antagonist,D2 ag-2,Anesthetic bind
Cc1nc(C)n(CC(C)C(=O)N2CCN(S(=O)(=O)c3ccccc3)CC2)n1 (configuration not stated),-2,-15,-1,32*,-1,22%
CCOC(=O)C(=O)/C(=C\N(C)C)c1onc(-c2ccccc2Cl)c1C(=O)OC,-2,-4,2,-14,0,2%
CCc1ccc(C2=NN(CCC(=O)NC3CC3)C(=O)CC2)cc1,x,2,x,9,0,-14%
Cc1cccc(NC(=S)NC2CCN(Cc3ccccc3)CC2)c1C,-1,-25,-26,94*,1,-8%
COc1ccc(NC(=O)c2ccc(-n3cncn3)c([N+](=O)[O-])c2)cc1OC,3,-2,13,35*,-1,x
COc1ccccc1N1CCN(CCc2n[nH]c(=S)n2-c2ccccc2)CC1,2,-22,-21,52*,0,-8%
Nc1nc(NCCc2ccccc2)nc(NCCO)c1[N+](=O)[O-],-1,34*,-6,1,0,-4%
Cc1ccc(NC2=C(Cl)C(=O)OC2NC(=O)c2ccccc2)cc1 (configuration not stated),-1,-4,-6,55*,1,-11%
C[C@H](CCC(=O)O)[C@H]1CC[C@H]2[C@@H]3CC[C@@H]4C[C@H](O)CC[C@]4(C)[C@H]3CC[C@]12C,-3,0,-5,-8,0,-13%
C=CCn1c(Oc2cc(C)ccc2C)nc2c1c(=O)n(C)c(=O)n2C,0,15,16,30*,-1,-8%
Cc1[nH]c(=S)[nH]c(=O)c1Cc1ccc(OCC(C)C)cc1,-2,-5,-3,31*,-1,2%
O=C1C2CCCCN2C(=O)N1CCCCN1CCN(c2ccccc2Oc2ccccc2)CC1 (configuration not stated),-7,-15,-5,84*,0,-14%
OCC[C@@H]1C[C@H](O)[C@@H](O)[C@@]2(Cc3ccccc3CO2)O1,-2,3,-14,5,-1,-8%
Cc1ccc(S(=O)(=O)Nc2cc(=O)[nH]c3c2CCC3)cc1,-5,-21,-4,37*,-3,-2%
Nc1cc(S(=O)(=O)N2CCCCC2)ccc1N1CCOCC1,0,-3,4,32*,3,-13%
O=C(Nc1cccc(S(=O)(=O)N2CCCCC2)c1)c1ccc(OCC2CCCO2)cc1 (configuration not stated),-3,-2,-2,-1,0,6%
O=[N+]([O-])c1cc([N+](=O)[O-])c2cccnc2c1Oc1ccccc1O,-9,-2,9,-5,1,-3%
O=C(NCCCN1CCCC1=O)c1ccc2c(c1)ncn2C1CCCCC1,-2,-1,-3,-20,0,-4%
CCCCCCCCOc1ccc(C2CC(=O)NC2=O)cc1 (configuration not stated),-4,1,-9,-1,1,u
CCNC(=S)NCc1ccc(OC)c(OC)c1,-2,6,-4,x,x,-4%
